Paper PMC4336329 (PLoS ONE, 2015)
In all, about 310,000 compounds went through this assay and about 14,000 (4.5%) showed an effect of 50% or more. Effects have a minus sign here. For the sample, strong results were picked, then their nearest neighbours and some compounds at random.

The compounds below were run against human ether-à-go-go-related gene (hERG) potassium channel (human, UniProt Q12809) (assay: primary screen, population patch clamp on CHO cells stably expressing hERG; higher = less effect of the substance).
human ether-à-go-go-related gene (hERG) potassium channel, sequence (Q12809 whole entry, looked up): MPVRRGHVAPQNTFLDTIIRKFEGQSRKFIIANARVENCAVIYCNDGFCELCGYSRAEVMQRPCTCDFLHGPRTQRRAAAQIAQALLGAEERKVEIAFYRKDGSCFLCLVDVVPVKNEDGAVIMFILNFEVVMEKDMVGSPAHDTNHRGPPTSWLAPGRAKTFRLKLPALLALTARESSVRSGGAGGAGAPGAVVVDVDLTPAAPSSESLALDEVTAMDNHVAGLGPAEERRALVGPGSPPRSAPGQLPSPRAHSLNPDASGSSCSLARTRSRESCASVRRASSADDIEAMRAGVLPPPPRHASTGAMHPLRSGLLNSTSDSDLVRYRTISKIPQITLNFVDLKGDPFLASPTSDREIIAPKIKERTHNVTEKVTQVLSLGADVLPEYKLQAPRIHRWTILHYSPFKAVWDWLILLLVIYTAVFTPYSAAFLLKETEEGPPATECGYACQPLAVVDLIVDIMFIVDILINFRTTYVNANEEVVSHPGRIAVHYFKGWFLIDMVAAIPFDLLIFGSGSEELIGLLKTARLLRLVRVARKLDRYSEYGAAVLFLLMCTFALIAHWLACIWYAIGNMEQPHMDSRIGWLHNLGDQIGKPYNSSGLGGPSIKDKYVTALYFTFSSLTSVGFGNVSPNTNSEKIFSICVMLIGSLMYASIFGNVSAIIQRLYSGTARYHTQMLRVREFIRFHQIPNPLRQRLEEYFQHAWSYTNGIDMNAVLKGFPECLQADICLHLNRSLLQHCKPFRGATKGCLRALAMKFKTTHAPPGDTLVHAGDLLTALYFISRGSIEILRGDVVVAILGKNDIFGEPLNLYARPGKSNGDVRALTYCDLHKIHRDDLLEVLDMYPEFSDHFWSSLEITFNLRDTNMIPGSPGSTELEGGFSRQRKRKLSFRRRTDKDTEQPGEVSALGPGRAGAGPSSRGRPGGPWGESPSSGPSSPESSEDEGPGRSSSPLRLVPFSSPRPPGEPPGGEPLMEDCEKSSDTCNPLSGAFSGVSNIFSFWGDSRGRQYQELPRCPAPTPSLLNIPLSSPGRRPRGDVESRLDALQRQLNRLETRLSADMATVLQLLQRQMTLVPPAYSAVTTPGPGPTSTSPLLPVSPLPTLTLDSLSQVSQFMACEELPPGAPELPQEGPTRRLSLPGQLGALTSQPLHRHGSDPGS
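Further: peak tail current of the secondary pulse compared with the same well before compound.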

SMILES | hERG current change (%, negative = inhibition) at 10uM
Cc1ccc(Cl)cc1NC(=O)CC1NC2CCCCC2NC1=O (stereo not drawn) | 17.6%
CC(=O)Nc1ccc(Nc2ncnc3c2cnn3-c2cccc(C)c2)cc1 | 10%
COc1ccc(-n2cnnc2SCC(=O)Nc2cccc(S(=O)(=O)N3CCCCC3)c2)cc1 | -18.5%
CCCCCCn1c(=O)c(C(=O)Nc2cnccn2)c(O)c2ccccc21 | 1.2%
Cc1cc(C)n(CC(O)COc2ccc(F)cc2)n1 (stereo not drawn) | 9.76%
CC1CCCN(C(=O)Nc2ccc(Br)cc2Cl)C1 (stereo not drawn) | -16.4%
Cc1cccc(CCN2C(Nc3ccccc3)=NC[C@@H]2C)c1 | -23%
CCn1c(=N)n(CC(O)COc2cccc(C)c2)c2ccccc21.Cl (stereo not drawn) | -58.6%
Cc1ccccc1-c1cccc([C@@H]2C[C@H]3CN(Cc4cccnc4)C(=O)[C@]34CCCN24)c1 | -59%
COCc1c(C(=O)Nc2nc(C)cs2)oc2ccccc12 | -2.57%
COc1ccc(N2CCN(Cc3nc4cc(Cl)ccc4c(=O)[nH]3)CC2)cc1 | 13.4%
COc1ccc2nc(N(CCN(C)C)C(=O)c3ccc(C(=O)c4ccccc4)cc3)sc2c1.Cl | -39.2%
OCCC1CN(Cc2cccc3nonc23)CCN1Cc1ccsc1 (stereo not drawn) | -52.6%
C[C@@H](C(=O)NCc1ccc(S(C)(=O)=O)cc1)[C@H]1C[C@]1(C)[C@H](NC(=O)OCc1ccccc1)c1ccccc1 | -35.4%
Cc1cc2c(cc1C)N(Cc1ccc(Cl)cc1)C1=NCCCN12 | -69.8%
CN(CC(=O)Nc1ccccc1Cl)C(=O)CSc1nnc(-c2ccco2)o1 | -7.79%
COc1cccc(OCCOc2ccc(/C=C3/SC(=S)NC3=O)cc2)c1 | 23%
CCOC(=O)c1cnc2ccccc2c1NCc1ccco1 | -56.9%
COc1ccc(CCNC(=O)CSc2nnc3c(n2)[nH]c2ccc(F)cc23)cc1OC | 12.8%
CC(Oc1ccc(F)cc1)C(=O)Nc1cc(S(=O)(=O)N2CCCCC2)ccc1N1CCOCC1 (stereo not drawn) | -5.21%
CCc1ccc(-c2nc(CN3CCC(C(=O)N4CCN(c5ccccc5)CC4)CC3)c(C)o2)cc1 | -71.3%

SMILES | hERG current change (%, negative = inhibition) at 10uM
CC(=O)Nc1cccc(N/C(N)=N/c2nc(C)cc(C)n2)c1 | 4.87%
COc1ccccc1CN1CCC(CNS(=O)(=O)c2cc(-c3cc(C)no3)ccc2OC)CC1 | -58.2%
O=C(Nc1ccc(-n2cnnn2)cc1)C1CCC1 | 11.3%
CCOc1ccccc1CN1CCC(n2nccc2NC(=O)CCCc2ccccc2)CC1 | -83.7%
CCc1ccc(CN(C)CC(=O)Nc2ccc3c(c2)CCC3)cc1 | 9.39%
O=S(=O)(Cc1ccccc1)Nc1ccc(F)cc1 | 7.05%
Cc1nc(-c2cccc(S(=O)(=O)N3CCC(C)CC3)c2)cs1 | -13.4%
Cc1ccc(NC(=O)CC2SC(=NC3CCCCC3)NC2=O)cc1 (stereo not drawn) | -9.82%
O=C(Nc1ccc2c(c1)OCO2)c1cccc(S(=O)(=O)N2CCCC2)c1 | -15.9%
Cc1cccc(NC(=O)[C@H](NC(=O)[C@@H]2Cc3ccccc3CN2)c2ccccc2)c1 | -54.4%
CCCNC(=O)C1CC2Cn3c(nc4ccccc43)C2N1C (stereo not drawn) | 12.8%
O=C(NCC(=O)N1CCN(c2ccccc2)CC1)c1ccc(Br)o1 | -39.9%
COc1ccc(-c2cnc(NCc3cc4c(cc3[N+](=O)[O-])OCO4)n2C)cc1 | -48.4%
O=C(Cn1cc(S(=O)(=O)N2CCN(c3ccccc3F)CC2)c2ccccc2c1=O)NCCCN1CCCCCC1 | -61.1%
COc1ccc(/C=N/NC(=S)NCC2CCCO2)cc1 (stereo not drawn) | 6.97%
COc1ccc(-c2cnnc(N/N=C/C(C)=C/c3ccccc3)n2)cc1 | -9.57%
Cc1ccc(OCC(=O)N2CCCCCCC2)cc1 | 7.87%
N=c1c(C(=O)NC2CCCCC2)cc2c(=O)n3ccccc3nc2n1Cc1ccc(F)cc1 | -77%
Br.COc1c2c(cc3c1OCO3)CCN(C)C2 | 0.899%
COc1cccc(CNC(=O)COc2ccc(C(=O)c3ccccc3)cc2)c1 | -11.7%
C#CCOCOCC#CCN(CC)CC | 3.26%

SMILES | hERG current change (%, negative = inhibition) at 10uM
Cc1ccc(C(c2nnnn2Cc2cccs2)N2CCN(C(=O)c3ccco3)CC2)cc1 (stereo not drawn) | -62.5%
CC1CN(c2oc(COc3ccc(Cl)cc3Cl)nc2C#N)CC(C)O1 (stereo not drawn) | -13.6%
COc1cccc(CN2C(=O)C(C)N(C(=O)c3ccccc3)c3ccccc32)c1 (stereo not drawn) | -5.44%
CCC(C(=O)OCCOCCN(CC)CC)c1ccccc1 (stereo not drawn) | 1.01%
COc1ccc(OC)c(S(=O)(=O)NCC(c2ccc(F)cc2)N2CCN(C)CC2)c1 (stereo not drawn) | -33.8%
COc1ccc(S(=O)(=O)Cc2ccc(C(=O)NC3CCCCC3)o2)cc1 | -2.17%
CCc1nnc(NC(=O)CSc2nnc(-c3ccoc3C)n2-c2ccc(C)cc2)s1 | -26.4%
CCOc1ccc(N/C(N)=N/c2nc(C)cc(C)n2)cc1 | -46.5%
Cc1cc(=S)c2cccc(C)c2[nH]1 | 9.4%
c1ccc(Nc2nc(N3CCCC3)nc(N3CCCC3)n2)cc1 | 13.1%
CC1SC(c2ccccc2)N(CC(O)c2ccc([N+](=O)[O-])cc2)C1=O (stereo not drawn) | -80.6%
COC(=O)c1sc(N)c(C(=O)OC)c1CSc1nnnn1C | -12.2%
Cc1cc(/C=C2/SC(=O)N(CC(=O)N3CCCC3)C2=O)c(C)n1C | -5.16%
CCn1cc(CNC(=O)/C=C/c2ccc([N+](=O)[O-])cc2)c(C)n1 | -33%
CCCCOc1ccc(/C=C/C2=CC(C)(C)NC(=S)N2)cc1OCC | 7.58%
CC(=O)NC(CC(=O)OCc1ccc([N+](=O)[O-])cc1)c1ccccc1 (stereo not drawn) | -63.1%
O=C(O)c1cc(-c2ccc(Cl)cc2)n(-c2ccc(Cl)cc2)n1 | 38.2%
O=C1C2C3C=CC(C4CC34)C2C(=O)N1CCc1ccccc1 (stereo not drawn) | 3.23%
Cc1cccc2c(N)c3c(nc12)N(C)CC3.O=C(O)C(=O)O | -23.1%
O=C(N/N=C/c1ccco1)C1CCCC1 | 22.1%
Fc1ccc(CNCCc2ccccc2)cc1.O=C(O)C(=O)O | -18.2%

SMILES | hERG current change (%, negative = inhibition) at 10uM
Cc1c(C(=O)NCCN2CCCC(O)C2)oc2c(F)cccc12 (stereo not drawn) | -1.78%
CC(C)C[C@H](NC(=O)c1[nH]cnc1C(=O)N[C@@H](Cc1ccccc1)C(=O)OCc1ccccc1)C(=O)OCc1ccccc1 | 21.6%
O=C(Cc1ccc(S(=O)(=O)N2CCCC2)s1)N1CCN(c2ccc(F)cc2)CC1 | -56.2%
CCc1nnc(NC(=O)CSc2nc3c(c(=O)n2C)SC(C)C3)s1 (stereo not drawn) | -2.54%
COc1cccc(NC(=O)CCC(=O)NCc2ccco2)c1 | 17.2%
CCOC(=O)N1CCN(S(=O)(=O)c2ccc(Cl)cc2)CC1 | 0.615%
O=C(NCCc1ccc(F)cc1)C(=O)NCC1CCCN1S(=O)(=O)c1ccccc1 (stereo not drawn) | -61.7%
COC(=O)C1=C(C)N(Cc2ccccc2)C(=NCc2ccc(OC)cc2)N[C@H]1c1cccc(F)c1 | 6.76%
COC(=O)c1ccc([C@@H]2C[C@H]3CN(Cc4cccnc4)C(=O)[C@]34CCCN24)cc1 | -1.19%
O=C(NNc1cccc(Cl)c1)c1cccnc1Oc1ccccc1 | -8.21%
Cc1nnc(CN(C)Cc2cn[nH]c2-c2ccc(-c3ccccc3)cc2)o1 | -15.1%
O=C(COc1ccccc1[N+](=O)[O-])Nc1ccccc1N1CCCC1 | -29.1%
O=C(O)Cn1c(=O)c2c3c(sc2n(Cc2ccc(F)cc2)c1=O)CCCC3 | 17.9%
COc1ccc(CNC(=O)Cn2nc(Cc3cccnc3)c3ccccc3c2=O)cc1 | -43.3%
COCCn1c(CN2CCN(c3ccc(OC)cc3)CC2)nc2c1c(=O)n(C)c(=O)n2C | -9.23%
CC(=O)Nc1ccc(NC(=O)C2CCN(C(=O)c3ccc([N+](=O)[O-])cc3)CC2)cc1 | -0.926%
OCC1(Cc2ccccc2C(F)(F)F)CCN(Cc2ccncc2)CC1 | -13.8%
Cc1c(CN2CCC(CO)(Cc3ccccc3)CC2)c2ccccc2n1C | -37.8%
